We go through six compounds from PubChem BioAssay (NCATS).

Test [1] can be described thus: Stat Signaling Pathway (AID 446; active = well fitted curve in either direction with a large enough effect, not every such curve was filed as active;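 also: ME-180 cervical cancer cells given 40 pM IL-6 alongside compound; SIE-controlled beta-lactamase reporter measured as 460/530 nm FRET emission ratio; % is scaled to controls: 0 for no effect and ±100 for the full control effect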). The conditions noted are these: ME-180 (cervical carcinoma) SIE beta-lactamase reporter, IL-6 stimulated, 5 h. The essentials:
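IL-6/STAT signaling read in ME-180 cells via an SIE beta-lactamase reporter. Stimulus was 40 pM IL-6 (its AC50) for 5 hrs, so both activation and inhibition register.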

The target in test [2] is Glucocorticoid receptor (Homo sapiens) (UniProt P04150). The experiment in a line: GR-GFP Redistribution (AID 450;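 active = compounds whose dose series gives a full or clear partial fitted curve of increased nuclear translocation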; also: potency is read from the fitted curve at half-maximal effect). The conditions noted are these: U2OS GR-GFP nuclear translocation, laser cytometry, 2 h.
The target is the same in test [3]. As to the kind of experiment: GR-EFC Redistribution (AID 451; calls by dose curve; also: potency is read from the fitted curve at half-maximal effect). Particulars: CHO-K1 GR-EFC translocation, beta-gal luminescence, 2 h. The essentials: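 Translocation of GR-ED fusion to nuclear EA restores b-gal, read by luminescence after 1 h room-temperature detection. Engineered CHO-K1 biosensor cells, 1,000/well, exposed 2 h at 37 C to titrations up to 46 uM final.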

In test [4] the target is Mitogen-activated protein kinase 10 (Mus musculus) (UniProt Q61831). The experiment in a line: JNK3 AlphaScreen Assay (AID 530; active = well fitted curve in either direction with a large enough effect, not every such curve was filed as active;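 also: kinase came from lysate of stimulated human HepG2 cells; signal reports phosphorylation of biotinylated GST-cJun 1-79 at Ser73 with 10 µM ATP; % is scaled to controls: 0 for no effect and ±100 for the full control effect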). Particulars: JNK3 lysate, c-Jun phosphorylation; series mostly up to 57.1 µM. In a few lines: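 Room-temperature AlphaScreen kinase assay; pre-activated HepG2 lysate as JNK3 source, biotin-GST-cJun(1-79) substrate, 10 uM ATP, compound 15 min preincubation.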
For orientation: In Alpha technology, singlet oxygen from a donor bead excites a nearby acceptor bead.

Test [5] is described as follows: Cell Viability - N2a (AID 540).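 Also: plate controls were DMSO alone for no effect and tamoxifen control for full effect; nearly all actives have a fitted effect of over 45% in size.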 The conditions noted are these: N2a mouse neuroblastoma cell viability; activity change, negative = cytotoxicity: at 92.2 µM (top of the series). In a few lines:
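First, 1500 N2a cells per well incubate 5 hr at 37 °C; next, compounds are added and incubated 40 hr at 37 °C; finally CellTiter-Glo is added and luminescence read after 20 min, with AC50 derived by Hill modeling.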

Test [6] can be described thus: Cell Viability - NIH 3T3 (AID 541).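 Also: plate controls were DMSO alone for no effect and tamoxifen positive control for full effect; nearly all actives have a fitted effect of over 25% in size.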 Particulars: NIH 3T3 cell viability, qHTS; at 92.2 µM (top of the series). In a few lines: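 AC50 values reflect concentration-dependent loss of intracellular ATP in NIH 3T3 cells after 40 hr treatment in complete culture medium, quantified by luciferase-based luminescence.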
For orientation: In qHTS, concentration-response curves come from the screen itself.

The nature of test [7]: Cell Viability - HUV-EC-C (AID 542). Also: nearly all actives have a fitted effect of over 35% in size. Also: potency is read from the fitted curve at half-maximal effect. As to activity change, negative = cytotoxicity: % is scaled to controls: 0 for no effect and ±100 for the full control effect. Particulars: HUV-EC-C endothelial cell viability, qHTS; series mostly up to 92.2 µM. In a few lines: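 Decrease in cellular ATP, quantified by luciferase luminescence, reflects toxicity in normal human vascular endothelial HUV-EC-C cells given compound for 40 hr in complete culture medium. Values are AC50s from concentration-response curves.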

Test [8] in a line: Cell Viability - H-4-II-E (AID 543). Also: nearly all actives have a fitted effect of over 35% in size. Also: potency is read from the fitted curve at half-maximal effect. Particulars: H-4-II-E rat hepatoma viability; series mostly up to 92.2 µM. The essentials: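 Here, cytotoxicity is measured in the rat hepatoma line H-4-II-E as loss of intracellular ATP after 40 hr compound treatment, detected by luciferase luminescence.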
Test [9] in a line: Cell Viability - SH-SY5Y (AID 544). Also: nearly all actives have a fitted effect of over 55% in size. Particulars: SH-SY5Y neuroblastoma cell viability; viability change, negative = cytotoxic: at 92.2 µM (top of the series). The essentials: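 Cytotoxicity is scored as a concentration-dependent fall in intracellular ATP in human SH-SY5Y cells treated 40 hr in complete culture medium. Potency is expressed as AC50 from a Hill equation fit.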
Test [10] can be described thus: Cell Viability - Renal Proximal Tubule (AID 545). Also: nearly all actives have a fitted effect of over 40% in size. The conditions noted are these: renal proximal tubule cells viability, primary cells of rat origin; activity change, negative = cytotoxicity: at 91.7 µM (top of the series). The essentials:
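Rat renal proximal tubule primary cells, 1000/well, exposed to compounds for 40 hr at 37 °C in complete medium; cellular ATP read by CellTiter-Glo luminescence. AC50 from concentration-response fitted with standard Hill equation.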

A short description of test [11]: Cell Viability - Mesenchymal (AID 546).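 Also: cells exposed to compound for 40 hours before reading.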 The conditions noted are these: mesenchymal cells viability, qHTS; activity change, negative = cytotoxicity: at 91.7 µM (top of the series). The essentials: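 AC50 values reflect the drop in intracellular ATP in a human kidney mesenchymal line derived from normal glomeruli. Treatment lasts 40 hr at 37 °C in complete medium, and the signal comes from CellTiter-Glo luminescence.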

Test [12] addresses 3',5'-cyclic-AMP phosphodiesterase 4B (Homo sapiens) (UniProt Q07343). The experiment in a line: qHTS Assay for Inhibitors of PDE-IV (AID 607; active = well fitted activation curve with a large enough effect in the main read-out, with a control signal flat, not every such curve was filed as active; also: % of control where 0% means no effect). Particulars: HEK293 ACTOne CNG channel cells, membrane potential fluorescence; series mostly up to 22.9 µM. In a few lines: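 Live HEK293 cells with a modified cyclic nucleotide-gated (CNG) channel report intracellular cAMP via membrane-potential dye fluorescence (ex 535/em 590 nm). Endogenous PDE-IV was targeted. Compounds were tested at up to 22.9 uM final; RO 20-1724 100 uM served as control.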

Test [13] in a line: Cellular Toxicity (caspase-3) HepG2 (AID 654). Also: potency is read from the fitted curve at half-maximal effect.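 As to caspase-3 activation: cells exposed to compound for 16 hours before reading; 0% = DMSO alone and 100% = caspase signal from 100 µM tamoxifen.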 The conditions noted are these: HepG2 caspase-3 activation, luminescence; series mostly up to 92.2 µM. The essentials:
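qHTS, HepG2, 1500 cells/well, complete medium; cpd 16 h 37 °C; Caspase-Glo 3/7, 20 min RT; lum. Norm: DMSO vs 100 uM tamoxifen; AC50 Hill fit.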

Test [14] is described as follows: Cellular Toxicity (caspase-3) Jurkat (AID 655).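 Also: cells exposed to compound for 16 h at 37 °C before reading.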 The conditions noted are these: Jurkat caspase-3 activation, luminescence, DMSO = 0%, tamoxifen = 100%; at 92.2 µM (top of the series). The essentials:
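Jurkat cells (5000/well) in complete medium exposed 16 h at 37 C; caspase-3/7 activity read by Caspase-Glo luminescence after 20 min at room temperature. Normalized to DMSO and 100 uM tamoxifen; AC50 from Hill fits.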

Test [15] in a line: Cellular Toxicity (caspase-3) HUV-EC-C (AID 656). Also: potency is read from the fitted curve at half-maximal effect. The conditions noted are these: HUV-EC-C cells, caspase-3 activation (apoptosis); series mostly up to 92.2 µM. The essentials:
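HUV-EC-C cells (1000/well) in complete medium, compound-treated 16 h at 37 °C; caspase-3/7 activity read by Caspase-Glo 3/7 luminescence. Normalized to DMSO (basal) and 100 uM tamoxifen (100%); AC50 from Hill-equation concentration-response fits.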

A short description of test [16]: Cellular Toxicity (caspase-3) SHSY5Y (AID 657). Particulars: SH-SY5Y caspase-3 activation, DMSO zero, 10 µM staurosporine = 100%; series mostly up to 91.7 µM. In a few lines: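 SH-SY5Y human neuroblastoma cells, 1500/well, exposed to compound for 16 hours at 37 °C in complete medium. Caspase-3/7 activity read by Caspase-Glo luminescence after 1 hr at room temperature, normalized to DMSO and 10 uM staurosporine; AC50 from Hill fit.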

A short description of test [17]: Cellular Toxicity (caspase-3) BJ (AID 658). The conditions noted are these: BJ fibroblasts, luminescence, normalized: DMSO 0%, staurosporine 100%; series mostly up to 91.7 µM. In a few lines: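 Readout: Caspase-Glo 3/7 luminescence increase in BJ cells after 16 hr treatment at 37 °C. Staurosporine and tamoxifen served as positive controls; AC50 values came from Hill modelling of data normalized to DMSO and 10 uM staurosporine.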

Test [18] is described as follows: Cellular Toxicity (caspase-3) MRC-5 (AID 659). Particulars: MRC-5 cells, luminescence; Potency: caspase-3 activation; series mostly up to 91.7 µM. The essentials:
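Concentration-dependent caspase 3/7 activation is measured in human normal lung fibroblasts (MRC-5) following 16-hour treatment. AC50 values come from standard Hill-equation modeling of luminescence normalized to DMSO and 10 uM staurosporine.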

Test [19] can be described thus: Cellular Toxicity (caspase-3) SK-N-SH (AID 661). Particulars: SK-N-SH caspase-3 activation, qHTS; series mostly up to 91.7 µM. In a few lines: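 Caspase 3/7 activation is measured as a luminescence increase from aminoluciferin released by substrate cleavage in SK-N-SH cells after 16 hr compound treatment; values are AC50 from concentration-response curves.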
Test [20] can be described thus: Cellular Toxicity (caspase-3) H-4-II-E (AID 663).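 Also: cells exposed to compound for 16 hr before readout.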 The conditions noted are these: H-4-II-E rat hepatoma, scaled: DMSO 0%, 100 µM tamoxifen 100%; at 92.2 µM (top of the series). The essentials:
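Apoptosis induction is scored as increased luminescence from caspase 3/7 substrate cleavage in rat hepatoma H-4-II-E cells exposed to compound for 16 hr. Activity is scaled between DMSO and 100 uM tamoxifen.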

Molecules are shown by their SMILES. Values joined by “and” are separate entries in the source; they are usually repeats but may differ in a detail not shown here. Equal entries are not always repeated. Values without a mark were called inactive. Inconclusive results are not listed. Active and inactive are the calls of the source. Unless noted, calls follow the shape of the dose curve; as a rule, active = well fitted curve in the direction sought with a large enough effect; inconclusive = small, poorly fitted or top-dose-only effect, or another doubt; inactive = no such curve, though single readings can be large; an effect the other way counts as inactive or inconclusive.

3',5'-cyclic-AMP phosphodiesterase 4B (Homo sapiens), sequence (Q07343 whole entry, looked up): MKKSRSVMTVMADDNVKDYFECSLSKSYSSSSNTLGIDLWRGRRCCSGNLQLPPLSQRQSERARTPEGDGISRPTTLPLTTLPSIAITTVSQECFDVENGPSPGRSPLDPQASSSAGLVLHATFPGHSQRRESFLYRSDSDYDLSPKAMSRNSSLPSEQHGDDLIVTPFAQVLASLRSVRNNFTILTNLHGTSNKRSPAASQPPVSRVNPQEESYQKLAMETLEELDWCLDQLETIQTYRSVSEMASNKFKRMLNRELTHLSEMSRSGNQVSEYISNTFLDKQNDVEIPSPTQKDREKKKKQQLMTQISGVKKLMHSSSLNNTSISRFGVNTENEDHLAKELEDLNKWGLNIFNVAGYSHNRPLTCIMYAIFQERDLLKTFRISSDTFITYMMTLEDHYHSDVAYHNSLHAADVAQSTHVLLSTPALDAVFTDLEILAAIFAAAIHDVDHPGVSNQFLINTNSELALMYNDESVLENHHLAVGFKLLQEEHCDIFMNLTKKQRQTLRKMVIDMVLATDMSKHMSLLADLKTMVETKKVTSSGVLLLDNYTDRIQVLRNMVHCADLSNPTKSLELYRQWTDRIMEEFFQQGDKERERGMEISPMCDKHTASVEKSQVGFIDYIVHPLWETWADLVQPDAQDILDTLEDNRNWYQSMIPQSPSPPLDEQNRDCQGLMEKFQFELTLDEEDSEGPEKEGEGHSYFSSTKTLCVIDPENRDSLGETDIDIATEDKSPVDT
Glucocorticoid receptor (Homo sapiens), sequence (P04150 whole entry, looked up, the tested form may be a part): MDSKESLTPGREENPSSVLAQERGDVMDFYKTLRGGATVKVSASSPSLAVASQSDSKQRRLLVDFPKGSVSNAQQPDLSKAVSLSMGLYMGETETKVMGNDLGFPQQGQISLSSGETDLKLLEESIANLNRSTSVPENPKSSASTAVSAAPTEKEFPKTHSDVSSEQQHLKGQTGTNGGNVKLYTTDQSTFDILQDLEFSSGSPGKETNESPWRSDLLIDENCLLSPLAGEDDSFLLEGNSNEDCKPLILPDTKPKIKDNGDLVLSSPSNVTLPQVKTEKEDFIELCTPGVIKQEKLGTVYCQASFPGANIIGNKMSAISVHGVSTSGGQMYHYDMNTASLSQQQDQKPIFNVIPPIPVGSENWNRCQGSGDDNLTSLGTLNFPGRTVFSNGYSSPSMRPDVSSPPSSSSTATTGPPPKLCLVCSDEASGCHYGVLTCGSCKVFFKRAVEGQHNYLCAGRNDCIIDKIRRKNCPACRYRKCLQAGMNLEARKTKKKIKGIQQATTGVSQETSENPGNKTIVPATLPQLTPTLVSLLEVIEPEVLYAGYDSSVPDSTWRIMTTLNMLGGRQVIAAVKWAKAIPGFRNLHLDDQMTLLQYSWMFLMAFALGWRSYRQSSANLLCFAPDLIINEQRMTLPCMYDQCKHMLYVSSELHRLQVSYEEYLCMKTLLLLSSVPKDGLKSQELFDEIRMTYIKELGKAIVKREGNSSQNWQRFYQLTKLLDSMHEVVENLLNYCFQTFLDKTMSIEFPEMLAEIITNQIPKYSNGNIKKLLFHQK

As to `O=C1NC(=O)C(c2ccccc2)(c2ccccc2)N1`, the activity, negative = inhibition is -0.146% in test [1] (at 17.2 µM (top of the series)) and -3.08% in [1] (at 38 µM (top of the series)). Besides, the Potency in test [2] was > 46 µM and > 20.6 µM; in test [3], > 46 µM. Further, the call in test [4], in test [12], in test [16] and in [17] was inactive. Besides, the Potency result in test [5], in test [7], in test [8], in [9], in test [10] and in test [11] was “inactive” in each case. Further, the Potency result in [13], in test [15], in test [18] and in [19] was “inactive” throughout. In test [6], the activity change, negative = cytotoxicity was -17.5%. Besides, the caspase-3 activation in [14] is 1.33%; in test [20], 0.679%.

On to `CCN(CC)C(=O)c1ccc(O)c(OC)c1`, for which the activity, negative = inhibition is 4.07% and -1.09% in test [1] (at 17.2 µM (top of the series)); -11.7% in test [1] (at 38 µM (top of the series)). The Potency was > 46 µM and > 20.6 µM in test [2]; > 46 µM and > 20.6 µM in test [3]. The compound was called inactive in [4] and in test [12].

As to `CC/C(=C(\c1ccccc1)c1ccc(OCCN(C)C)cc1)c1ccccc1`, the activity, negative = inhibition is 14.2% in [1] (at 17.2 µM (top of the series)) and 2.62% in [1] (at 38 µM (top of the series)). Further, the Potency in test [2] was > 46 µM and > 20.6 µM; in test [3], > 46 µM and > 20.6 µM; in [7] it was 50.1 µM (active); in test [8], 50.1 µM (active); in test [13], 50.1 µM (active); in test [15], 63.1 µM (active). Besides, in [4], the outcome was inactive. For the same compound, the activity change, negative = cytotoxicity is -117% (active) in test [5], -109% (active) in test [10] and -91.4% (active) in [11]. For the same compound, in test [9], the viability change, negative = cytotoxic was -99.3% (active).

Regarding `C[N+](C)(C)CCCCCC[N+](C)(C)C`, the activity, negative = inhibition in test [1] (at 17.2 µM (top of the series)) was 8.45%; in test [1] (at 38 µM (top of the series)), 9.91%. Besides, the call in test [4] and in test [12] was inactive.

Consider `CC(=O)c1ccc(S(=O)(=O)NC(=O)NC2CCCCC2)cc1`, for which the activity, negative = inhibition was -1.46% in test [1] (at 17.2 µM (top of the series)) and -26.2% in test [1] (at 38 µM (top of the series)). Also, the Potency is > 46 µM and > 20.6 µM in test [2]; > 46 µM and > 20.6 µM in test [3]. Besides, the outcome in [4], in [12], in [16] and in test [17] was inactive. Moreover, the Potency result in test [5], in [7], in test [8], in [9], in [10] and in test [11] was “inactive” throughout. Besides, the Potency result in test [13], in test [15], in [18] and in [19] was “inactive” in each case. The activity change, negative = cytotoxicity in test [6] is -15.1%. Also, the caspase-3 activation in [14] was 0.00348%; in test [20] it was 1.08%.

Take `COc1ccc2c3c1OC1C[C@@H](O)C=C[C@@]31CCN(C)C2` (stereo not given in full): the activity, negative = inhibition in test [1] (at 17.2 µM (top of the series)) is 12.6%. The Potency in [2] and in [3] was > 20.6 µM throughout. In addition, the outcome in [4] and in test [12] was inactive.
